ELG1 genotoxic = genotoxicity induction in ELG1-luciferase HEK293T cells; HEK293T ELG1-luciferase reporter, luminescence, 16 h; Potency, µM (doses to about 46 µM), inactives show top-dose activity change, positive = activation, hits mostly activators; 330,000 tested, 1.3% active; also: % of control where 0% means no effect; nearly all actives have a fitted effect of over 60% in size
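Step 1: seed 2,000 HEK293T ELG1-luciferase cells per well. Step 2: add compound or DMSO, incubate 16 hr at 37 °C. Step 3: ONE-Glo, 30 min at room temperature, read luminescence.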
SMN2 splice enh = increases expression of the SMN2 splice variant; HEK293 SMN2-luciferase splicing reporter, luminescence, 30-36 h; 210,000 tested, 2.8% active; AID 1458; Potency, µM (top dose mostly 46.1 µM), for inactives: at the highest dose activity change, positive = activation, usual class: activators; also: % of control where 0% means no effect; nearly all actives have a fitted effect of over 55% in size
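HEK293 cells carry an SMN2 […]–luciferase reporter in which exon 7 inclusion puts luciferase in frame. Cells were plated 10-12 h before compound addition, then incubated 30-36 h at 37C. ONE-Glo luminescence was read; sodium butyrate at 4.5 mM final served as control.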
ELG1 repair inh = ELG1-dependent DNA repair inhibition | HEK293T ELG1-luciferase reporter, luminescence, 16 h; DNA damage induced by 5-fluorouridine | Potency, µM (highest dose often 46.1 µM), without a hit: at the top dose activity change, negative = inhibition, usual class: inhibitors | 330,000 tested, 2.3% active | AID 504467; also: % is scaled to controls: 0 for no effect and ±100 for the full control effect; nearly all actives have a fitted effect of over 55% in size
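DMSO vehicle served as the neutral condition. Each well held 2,000 cells given 5-fluorouridine plus compound; after 16 hr at 37 °C/5% CO2, ONE-Glo was added and luciferase measured 30 min later.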
NPC1 prom act = activates the NPC1 promoter; 320,000 tested, 2.4% active; Huh7 NPC1 promoter luciferase reporter, 24 h; AID 485313; Potency, µM (titrated, usually from 9.22 µM), for inactives: at the highest dose activation, hits mostly activators; also: % of control where 0% means no effect; nearly all actives have a fitted effect of over 60% in size
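Luminescence read-out of NPC1 promoter-driven luciferase in stably transfected Huh7 cells; compounds delivered in DMSO and left 24 h at 37C, 5% CO2, qHTS titration format.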
Rab9 promoter act = activators of Rab9 promoter; AID 485297; Huh7 Rab9 promoter-luciferase reporter, luminescence, 24 h; Potency, µM (series often up to 9.22 µM), inactives show top-dose activation, negative = inhibition, usual class: activators; 320,000 tested, 2.8% active; also: % of control where 0% means no effect; nearly all actives have a fitted effect of over 60% in size
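Using Huh7 cells stably transfected with Rab9 promoter–luciferase, compounds were incubated 24 h at 37 °C, 5% CO2; luciferase luminescence was read 10 min after reagent addition.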
FLuc counter = firefly luciferase modulation, counter-screen for miR-21 project | 360,000 tested, 6.9% active | AID 588342 | Potency, µM (titrated, usually from 57.5 µM), for inactives: top-dose activity change, negative = inhibition, most hits filed as inhibitors | purified FLuc, Km substrates, luminescence inhibition | P08659;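 also: plate controls were vehicle for no effect and reference inhibitor for full effect; nearly all actives have a fitted effect of over 55% in size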
Target sequence (P08659 whole entry, looked up): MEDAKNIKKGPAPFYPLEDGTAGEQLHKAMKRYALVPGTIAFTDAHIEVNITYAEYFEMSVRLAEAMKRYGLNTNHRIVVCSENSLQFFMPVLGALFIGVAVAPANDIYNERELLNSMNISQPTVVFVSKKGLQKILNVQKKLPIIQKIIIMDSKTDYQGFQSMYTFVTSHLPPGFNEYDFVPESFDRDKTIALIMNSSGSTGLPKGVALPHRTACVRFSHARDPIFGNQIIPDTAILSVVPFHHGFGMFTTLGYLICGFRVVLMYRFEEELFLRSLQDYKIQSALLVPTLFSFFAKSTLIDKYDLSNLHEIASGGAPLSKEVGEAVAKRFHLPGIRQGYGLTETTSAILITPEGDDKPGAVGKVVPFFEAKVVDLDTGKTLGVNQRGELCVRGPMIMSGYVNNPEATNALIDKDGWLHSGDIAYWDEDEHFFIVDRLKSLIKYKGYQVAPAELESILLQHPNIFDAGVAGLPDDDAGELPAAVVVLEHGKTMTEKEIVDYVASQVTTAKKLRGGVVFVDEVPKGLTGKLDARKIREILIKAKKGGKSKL
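Purified P. pyralis luciferase, 10 nM final, with Km-level 10 uM D-luciferin and 10 uM ATP in 50 mM Tris acetate pH 7.5, 10 mM Mg acetate, 0.01% Tween-20, 0.05% BSA; 6-point qHTS titration about 60 µM downward; luminescence read.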
Starred values were filed as active, the others as inactive; [ ] = dose if it differs, or a comment. A selection: hits, their analogues and other compounds. The true share with any hit is near 9.3%. Calls follow the shape of the dose curve; as a rule, active = well fitted curve in the direction sought with a large enough effect; inconclusive = small, poorly fitted or top-dose-only effect, or another doubt; inactive = no such curve, though single readings can be large; an effect the other way counts as inactive or inconclusive. Potency is read from the fitted curve at half-maximal effect.

`CCOc1ccc(-c2nc(CSc3nnc(N)s3)cs2)cc1OC` gave ELG1 genotoxic 4.5%, SMN2 splice enh 11.2%, ELG1 repair inh inconclusive, NPC1 prom act -3.2%, Rab9 promoter act 13.0% and FLuc counter inconclusive.
For CC(=O)c1cccc(NC(=O)c2cnn3ccccc23)c1 the results were ELG1 genotoxic 11.6µM*, ELG1 repair inh inconclusive, NPC1 prom act 5.01µM*, Rab9 promoter act 3.16µM* and FLuc counter 12µM*.
For CCOc1ccc(C(=O)NCCc2csc(-c3cccc(C)c3)n2)cc1 the results were FLuc counter 16.9µM*.
`Cc1sc2nc(CN(Cc3cccs3)C(=O)NC3CCCCC3)[nH]c(=O)c2c1C` gave ELG1 genotoxic -21.2%, ELG1 repair inh 9.2µM*, NPC1 prom act 3.5%, Rab9 promoter act -2.0% and FLuc counter -1.9%.
`COc1ccc(C(=O)Nc2ccccc2C(=O)NCc2cccnc2)cc1OC` gave ELG1 genotoxic -11.2%, ELG1 repair inh inconclusive, NPC1 prom act -4.3%, Rab9 promoter act 2.9% and FLuc counter -0.3%.
CCCN1CCN(c2ncnc3sc(C(=O)Nc4c(C)cc(C)cc4C)c(C)c23)CC1 was read as FLuc counter 1.7%.
For COc1ccc2c(c1)c(=O)oc1cc(OCC(=O)NCC3CCC(C(=O)O)CC3)ccc12 (configuration not stated) the results were ELG1 genotoxic 11.4%, ELG1 repair inh -0.9%, NPC1 prom act 10.6%, Rab9 promoter act 1.3% and FLuc counter 10.7µM*.
For O=C(c1ccc(OC2CCN(Cc3ccccn3)CC2)cc1)N1CCC[C@H]1CO the results were ELG1 genotoxic 16.2%, ELG1 repair inh 12.0%, NPC1 prom act 3.0%, Rab9 promoter act -3.2% and FLuc counter 1.3%.
Screening CCN1CCCC1CNC(=O)c1cc2c(C)nc3ccccc3c2o1 (configuration not stated) returned ELG1 genotoxic 10.6%, SMN2 splice enh -10.1%, ELG1 repair inh -1.3%, NPC1 prom act 1.1%, Rab9 promoter act -17.0% and FLuc counter -1.6%.
For COc1ccc2cc([S+]([O-])Cc3ncc(C)c(OC)c3C)nc2c1 the results were NPC1 prom act 15.5%[46.1 µM] and Rab9 promoter act 13.2%[46.1 µM].
For Cc1cc(C(=O)Cn2nc(C(=O)O)c3ccccc3c2=O)c(C)n1CCc1ccc(Cl)cc1 the results were ELG1 genotoxic -16.8%, SMN2 splice enh -20.2%, ELG1 repair inh 8.2µM*, NPC1 prom act -5.7%, Rab9 promoter act 2.5% and FLuc counter -12.3%.
Screening Cc1ccccc1CCNC(=O)c1ccc2c(c1)nc1n2CCC(C)C1 (configuration not stated) returned FLuc counter 8.49µM*.
For COc1ccc(N2CCN(C(=O)c3cc4c(=O)oc5ccc(C)cc5c4s3)CC2)cc1 the results were SMN2 splice enh 5.9% and FLuc counter -4.6%.
`Fc1cccc(F)c1-c1nc(-c2ccncc2)no1` gave ELG1 genotoxic inconclusive, ELG1 repair inh inconclusive, NPC1 prom act inconclusive, Rab9 promoter act 2µM* and FLuc counter 16.9µM*.
Cc1sc2ncn(/N=C/c3ccco3)c(=O)c2c1C was read as ELG1 genotoxic inconclusive, ELG1 repair inh 28.6%, NPC1 prom act 26.6%, Rab9 promoter act inconclusive and FLuc counter 10.7µM*.
CCOC(=O)/C(C#N)=C/Nc1ccsc1C(C)=O was read as ELG1 genotoxic 7.5%, ELG1 repair inh inconclusive, NPC1 prom act 0.3%, Rab9 promoter act 0.9% and FLuc counter inconclusive.
`CCc1c(C)sc(NC(=O)c2cc(-c3ccc(O)cc3)on2)c1C#N` gave ELG1 genotoxic 0.0%, SMN2 splice enh 13.7%, ELG1 repair inh -3.5%, NPC1 prom act -0.2%, Rab9 promoter act 1.6% and FLuc counter -0.2%.
Screening CCOC(=O)c1c(NC(=O)CN2CCN(C(=O)c3ccco3)CC2)sc(C(N)=O)c1C returned ELG1 genotoxic 0.3%, SMN2 splice enh -2.6%, ELG1 repair inh 23.1µM*, NPC1 prom act -6.8%, Rab9 promoter act -1.1% and FLuc counter 2.1%.
For COc1ccc(Cc2nc(-c3ccccn3)no2)cc1 the results were ELG1 genotoxic 18.3%, SMN2 splice enh inconclusive, ELG1 repair inh inconclusive, NPC1 prom act 3.55µM*, Rab9 promoter act inconclusive and FLuc counter inconclusive.
Screening COc1ccccc1N1CCN(C2CCCN(C(=O)CCC(C)=O)C2)CC1 (configuration not stated) returned ELG1 genotoxic -4.7%, ELG1 repair inh 3.2%, NPC1 prom act -0.8%, Rab9 promoter act -0.2% and FLuc counter -1.2%.
For COc1ccc(-c2csc(NC(=O)c3ccccc3NS(=O)(=O)c3ccc(C)cc3)n2)cc1 the results were ELG1 genotoxic -15.9%, SMN2 splice enh -102.4%, ELG1 repair inh 13µM*, NPC1 prom act -2.7%, Rab9 promoter act -17.9% and FLuc counter inconclusive.
COc1ccc(C(=O)Nc2ccc(NC(=O)c3ccco3)cc2)cc1 was read as ELG1 genotoxic inconclusive, ELG1 repair inh inconclusive, NPC1 prom act 0.5%, Rab9 promoter act 10.7% and FLuc counter -8.9%.
`CNCCCOc1ccc2c(c1)CCC2` gave ELG1 genotoxic 5.4%, SMN2 splice enh 11.0%, ELG1 repair inh inconclusive, NPC1 prom act 15.5%, Rab9 promoter act 24.1% and FLuc counter -0.9%.
For Cc1cccc2c1cnn2C(=O)Nc1cc(F)ccc1F the results were ELG1 genotoxic inconclusive, ELG1 repair inh inconclusive, NPC1 prom act inconclusive, Rab9 promoter act 0.282µM* and FLuc counter 0.675µM*.
Cn1cnnc1Sc1ccc(C(F)(F)F)cc1[N+](=O)[O-] was read as ELG1 genotoxic -17.0%, SMN2 splice enh 23.3%, ELG1 repair inh 8.2µM*, NPC1 prom act -2.0%, Rab9 promoter act -4.2% and FLuc counter -6.7%.
`O=C(N/N=C/c1ccoc1)c1ccccc1` gave ELG1 genotoxic inconclusive, ELG1 repair inh inconclusive, NPC1 prom act 15.9%, Rab9 promoter act 3.1% and FLuc counter 26.9µM*.
`CC12CCC(=O)N1C(C(=O)NNC(=O)c1ccc(Br)cc1)CS2` (configuration not stated) gave ELG1 genotoxic -2.1%, ELG1 repair inh 7.3%, NPC1 prom act -0.1%, Rab9 promoter act 1.0% and FLuc counter 5.6%.
For CCCCn1c(/N=C/c2ccc3c(c2)OCO3)nc2ccccc21 the results were ELG1 genotoxic -2.6%, SMN2 splice enh 18.2%, ELG1 repair inh -4.7%, NPC1 prom act -3.4%, Rab9 promoter act 1.6% and FLuc counter 8.49µM*.
For O=C(N/N=C/c1cccc([N+](=O)[O-])c1)c1ccc2c(c1)OCCO2 the results were ELG1 genotoxic inconclusive, SMN2 splice enh 22.4µM*, ELG1 repair inh inconclusive, NPC1 prom act 3.55µM*, Rab9 promoter act 2.24µM* and FLuc counter 1.35µM*.

Source: PubChem BioAssay
